Most compounds without a hit are left out; they make up all but 6.7% or so of the library.
KB-3-1 cytotox: qHTS assay for MDR1-selective chemotherapeutics: Primary screen using the parental adenocarcinoma cell KB-3-1; KB-3-1 viability, CellTiter-Glo ATP luminescence, 72 h; hit rate 1.4% among 400,000; Potency, µM (series often up to 46.1 µM), actives largely listed as cytotoxic; further: on the % scale 0 is the no-effect control and ±100 the full control effect; nearly all actives have a fitted effect of over 60% in size
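Cytotoxicity measured as CellTiter-Glo luminescence after 72 h at 37 C. Compound titrations were pinned onto drug-naive KB-3-1 parental adenocarcinoma cells grown in DMEM with 10% FBS, and normalized data fitted to concentration-response curves.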
SW480 rereplic: A quantitative high throughput screen for small molecules that induce DNA re-replication in SW480 colon adenocarcinoma cells. SW480 DNA re-replication, Hoechst DNA content imaging, 48 h. Potency, µM (top dose mostly 46.1 µM), for inactives: top-dose re-replication activation, hits mostly activators. hit rate 1.8% among 340,000; further: % of control where 0% means no effect; nearly all actives have a fitted effect of over 55% in size
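250 cells/well; 23 nL cpd via pin tool; 48 hr, 37 C, 5% CO2; Hoechst 40 min; imager read of total nuclear intensity, ex 405/em 500-530 nm.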
MCF10A rerep: A quantitative high throughput screen for small molecules that induce DNA re-replication in MCF 10a normal breast cells; hit rate 2.9% among 350,000; Potency, µM (doses to about 46.1 µM), for the others: at the top dose activity, positive = re-replication, hits mostly activators; MCF 10A DNA re-replication, Hoechst nuclear intensity, 48 h; further: % of control where 0% means no effect; nearly all actives have a fitted effect of over 50% in size
KB-V1 cytotox: qHTS assay for MDR1-selective chemotherapeutics: Primary screen using the drug-selected MDR subline cells KB-V1 | hit rate 3.4% among 400,000 | KB-V1 MDR cells viability, CellTiter-Glo, 72 h | Potency, µM (top dose mostly 46.1 µM), hits mostly cytotoxic | AID 1347076, 2019; further: on the % scale 0 is the no-effect control and ±100 the full control effect; nearly all actives have a fitted effect of over 60% in size
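Luminescent ATP read-out (CellTiter-Glo, 10 min) measures survival of drug-selected KB-V1 MDR cells after 72 h, 37 degrees C compound exposure. Medium: phenol-red-free DMEM, 10% FBS. Values from fitted concentration-response curves.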
PINK1 expr mod: A Quantitative High throughput Screen to Identify Chemical Modulators of PINK1 Expression; Potency, µM (top dose mostly 76.6 µM), for the others: at the top dose activation (PINK1 increase), most hits filed as activators; hit rate 0.2% among 410,000; PINK1 immunofluorescence, high-content cytometry, 24 h; active means well fitted activation curve with a large enough effect; inconclusive means small, poorly fitted or top-dose-only effect; cell line not stated here; further: % of control where 0% means no effect; nearly all actives have a fitted effect of over 65% in size
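Measures PINK1 amount and localization on or inside mitochondria by immunofluorescence. Stable cells get compounds at 5 concentrations for 24 hours before fixation and staining; CCCP controls included.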
Numbers without * were called inactive; i = inactive; ? = inconclusive; · = no result shown; [ ] = another dose, or the depositor's remark. Unless noted, the call rests on the fitted dose curve; in most records, active means well fitted curve in the direction sought with a large enough effect; inconclusive means small, poorly fitted or top-dose-only effect, or another doubt; inactive means no such curve, though single readings can be large; an effect the other way counts as inactive or inconclusive. Potency means the concentration at half of the fitted maximal effect.

SMILES	KB-3-1 cytotox	SW480 rereplic	MCF10A rerep	KB-V1 cytotox	PINK1 expr mod
CC(C)(c1ccc(O)cc1)c1ccc(O)c(C(=O)O)c1	i	·	·	i	-0.7%
CC1CN(CCC(=O)NCc2ccc3ncccc3c2)Cc2cc(Cl)ccc2O1 (configuration not stated)	·	·	·	·	0.1%
O=C(CSc1nc(-c2ccccc2)nn1C(=O)c1ccccc1)Nc1cccc([N+](=O)[O-])c1	?	-7.9%	4.7%	20.6µM*	-1.9%
COc1ccc(N2CCN(c3oc(-c4ccc(OC)c(OC)c4)nc3C#N)CC2)cc1	i	0.1%	-35.2%	i	6.3%
COc1ccc(NC(=O)CCCCCN2C(=O)CCC2=O)cc1Cl	i	-2.3%	6.8%	?	7.5%[38.3 µM]
CCOc1ccc(Cn2c3ccc(OC)cc3c3nc4ccccc4nc32)cc1OC	i	?	7.31µM*	i	4.8%
CN(C)C(CNC(=O)c1cc(S(=O)(=O)N2CCOCC2)ccc1Cl)c1cccs1 (configuration not stated)	i	8.9%	20.1%	i	1.0%
Cc1cccc(NC(=O)c2cc3n(n2)C(C(F)(F)F)CC(c2ccc4c(c2)OCO4)N3)c1 (configuration not stated)	i	9.4%	2.9%	11.6µM*	0.9%[38.3 µM]
CNC(=S)NNC(=O)CCn1nc(C)c(Br)c1C	i	?	-2.3%	i	7.8%[38.3 µM]
CS(=O)(=O)c1ccc(-c2ccc3c(c2)CC(CNC(=O)C2(N4CCOCC4)CCCCC2)O3)cc1 (configuration not stated)	·	·	·	·	-0.4%
CCOC(=O)c1sc(NC(=O)CSc2nnc(Cc3ccccc3)o2)c(C(=O)OCC)c1C	i	-2.1%	17.7%	7.31µM*	-4.4%[38.3 µM]
CCCCNC(=O)COC(=O)c1c2c(nc3ccccc13)CCC2	i	-5.2%	-1.9%	i	-0.8%
C=CCC(C(=O)NC(C)c1ccccc1)C(=O)NC(C)c1ccccc1 (configuration not stated)	i	0.1%	5.4%	i	2.0%
CCOC(=O)c1[nH]c(C)c(C(=O)N2CCN(c3cccc(Cl)c3)CC2)c1C	i	-2.8%	5.5%	13µM*	0.4%[38.3 µM]
CSc1cc(-c2ccc(Cl)cc2)c(C(=O)NC(C)C)s1	i	?	?	i	5.7%
Cc1cc(C)c(/C=C(\C#N)S(=O)(=O)c2ccccc2)[nH]1	i	0.0%	18.4µM*	?	8.9%
CCOc1cc(C#N)c(NC(=O)c2cccnc2Cl)cc1OCC	i	-7.7%	-0.2%	i	-1.9%
CCOC(=O)c1cc2c(=O)n3cccc(C)c3nc2n(Cc2ccco2)c1=NC(=O)c1ccccc1	i	?	8.2µM*	?	15.6%
O=C(N/N=C/C(Br)=C/c1ccccc1)c1cnccn1	i	3.26µM*	16.4µM*	i	3.3%
CCN1CCN(Cc2cccc(Oc3ccc(Cl)cc3)c2)CC1	i	16.4µM*	16.4µM*	?	-0.3%[38.3 µM]
O=C(O)c1cc(-c2cccnc2)nc2ccc(Br)cc12	i	2.3%	-17.1%[9.22 µM]	i	0.9%
CCCCN(CC)S(=O)(=O)N1CCC(C(=O)NCc2ccc(F)cc2)CC1	i	8.1%	-12.6%	16.4µM*	·
CCCCCCCCCCCCCC[N+](C)(C)C	·	?	45.7%	·	·
Cc1ccc(-c2cc(-c3ccc(C)o3)nc(N)c2C#N)cc1	i	23.1µM*	?	i	-0.8%
CCCC(=NCCc1c(C)[nH]c2ccccc12)C1=C(O)CC(c2ccccc2)CC1=O (configuration not stated)	7.31µM*	6.51µM*	1.46µM*	5.17µM*	16.8%
SMILES	KB-3-1 cytotox	SW480 rereplic	MCF10A rerep	KB-V1 cytotox	PINK1 expr mod
COc1ccc(-c2csc(N(CC3CCCO3)C(=O)c3ccc(C)cc3)n2)cc1 (configuration not stated)	?	-2.1%	-1.5%	3.66µM*	4.5%[38.3 µM]
Nc1cc(S(=O)(=O)Nc2ccc(Cl)cc2)ccc1N1CCOCC1	23.1µM*	3.8%	?	?	-1.0%
O=C(c1cc2ncc(CCCl)cn2n1)N1CCCCCC1	i	?	-4.6%	i	1.4%
Cc1ccc(C)c(N2N=C(C(=O)Nc3ccccc3N3CCCC3)CCC2=O)c1	i	?	20.6µM*	?	-0.5%
C=CCNc1nc(N)c(C(=C(C#N)C#N)c2ccc(Br)cc2)s1	?	20.6µM*	?	18.4µM*	9.5%
O=C(NCCc1ccc(Cl)cc1)C1CCC(CNc2nc(=S)[nH]c3ccccc23)CC1 (configuration not stated)	?	11.8%	3.2%	?	1.8%
COC(=O)c1ccc2c(=O)n(CCCCCC(=O)N3CCN(c4cc(C)ccc4C)CC3)c(=O)[nH]c2c1	i	·	·	i	1.4%
COc1ccc(CCN2C(=O)CCC3=C2CCCC3=O)cc1OC	i	·	·	i	0.9%
CC1CN(c2ccccn2)C(C)CN1C(=S)Nc1ccccc1 (configuration not stated)	i	-2.9%	-1.2%	23.1µM*	-5.0%
COc1cc(C(=O)Oc2ccccc2/C=N/NC(=O)c2ccc(C)c(Cl)c2)cc(OC)c1OC	?	?	-1.8%	?	?
Cc1sc(NC(=O)c2cc(-c3ccc(Cl)cc3)nc3ccccc23)c(C(N)=O)c1C	i	?	18.4µM*	i	3.7%
O=C(Cn1ncc2c3ccccc3n(Cc3ccccc3)c2c1=O)N1CCN(c2ncccn2)CC1	?	3.7%	16.1%	5.17µM*	-3.8%
CS(=O)(=O)N(CC(=O)N1CCCCCC1)c1ccccc1	i	0.3%	11.6%	i	1.0%
Cc1ccc(S(=O)(=O)CCC(=O)Nc2cc(C)on2)cc1	i	·	·	i	-0.5%
Cc1ccc(C(=O)Nc2cccc(-c3nc(CNC(=O)C4CCCCC4)c(C)o3)c2)s1	·	·	·	·	1.7%
COc1ccc(/C=N/n2c(SC)nnc2-c2ccccc2)c(OC)c1OC	?	5.8µM*	14.6µM*	5.17µM*	2.6%
CSc1ccccc1OCc1cc(C(=O)N(C)Cc2ccc(C)o2)no1	i	?	10.2%	i	1.7%

High-throughput results (PubChem)
